Reference: PubChem BioAssay (EPA / NIEHS)
Values joined by “and” are separate entries in the source; they are usually repeats but may differ in a detail not shown here. Equal entries are not always repeated. Results filed as inconclusive are left out. Active and inactive are the calls of the source. The calls were made as follows, unless noted: active = hit-call score of the fitted dose curve at least 0.9, where 1 is the maximum; inactive = score below 0.9.

Tests used:
[1] = CCTE_Harrill_HTTr_Apoptosis_MCF7: CCTE's 6-hour Apoptosis Assessment for the High-Throughput Transcriptomics (HTTr) Platform, in MCF-7 cells cultured in DMEM + 10% fetal bovine serum, Harrill Lab (AID 2284011)
In short: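 Read-out: CellEvent Caspase 3/7 Green signal by high content imaging, gain-of-signal indicating apoptosis. MCF-7 cells, DMEM + 10% FBS, eight-point dilution series, 6 h exposure. Curves fitted bidirectionally relative to DMSO negative control.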

[2] = CCTE_Harrill_HTTr_CellCount_MCF7: CCTE's Cell Proliferation Assessment for the High-Throughput Transcriptomics (HTTr) Platform, Harrill Lab (AID 2284012; active = hit-call score of the fitted dose curve at least 0.9, where 1 is the maximum;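 also: count of Hoechst-stained nuclei per well by high-content imaging in MCF-7 cells; cells exposed to compound for six hours; intended direction is loss of nuclei count meaning fewer cells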)
In short: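 Chemicals in eight-point dilution series are added to MCF-7 cells for six hours, nuclei are stained with Hoechst and imaged, and per-well nuclei counts are fitted in both directions relative to DMSO controls.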

[3] = CCTE_Deisenroth_AIME_384WELL_CTox_Active: Cytotoxicity Assessment (CTOX) in CCTE's 384-well Estrogen Receptor Transactivation Assay with AIME metabolic competence (metabolism positive), Deisenroth Lab (AID 2284037; active = hit-call score of the fitted dose curve at least 0.9, where 1 is the maximum;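 also: chemicals first conditioned 2 h by alginate-bound induced rat liver S9 before cells; activity means signal loss indicating cell death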)
In short: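 VM7Luc4E2 breast cells received medium pre-incubated 2 h with chemical over alginate microspheres holding induced male Sprague Dawley rat liver S9; viability read 24 h later by protease-substrate fluorescence. Loss of signal, bidirectional fit, 0.002–200 uM.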

[4] = CCTE_Shafer_MEA_acute_burst_number: CCTE's Neural Acute Assay for Single-Electrode Bursts, Shafer Lab (AID 2284013)
In short: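 Rat cortical cultures, DIV 13/15; 40 min baseline, then 40 min with compound 0.03-40 uM, 37 C. Spikes: 300-5000 Hz band-pass, threshold 8x rms noise. Readout = % change in single-electrode bursts vs baseline, loss-of-signal fit.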

[5] = CCTE_Shafer_MEA_acute_burst_duration_mean: CCTE's Neural Acute Assay for Mean Burst Duration, Shafer Lab (AID 2284014);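 also: hits are decreases in mean burst duration relative to DMSO controls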
In short: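 Primary rat cortical neurons on 16-electrode MEA wells, treated on DIV 13 or 15 with compound (0.03-40 uM; ≥3 wells each). 40-min baseline and 40-min exposure recordings at 37 C; percent change in mean burst duration per well versus DMSO.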

[6] = CCTE_Shafer_MEA_acute_per_burst_spike_number_mean: CCTE's Neural Acute Assay for Average Number of Spikes Per Burst, Shafer Lab (AID 2284015);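 also: hits are decreases in mean spikes per burst versus baseline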
In short: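 Rat primary cortical neurons on 48-well MEAs (DIV 13 or 15) were treated with 0.03-40 uM compound at 37 C. Mean spikes per burst over 40 min were recorded before and after exposure and expressed as percent change from baseline, relative to DMSO.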

[7] = CCTE_Shafer_MEA_acute_interburst_interval_mean: CCTE's Neural Acute Assay for Mean Interburst Interval, Shafer Lab (AID 2284016);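 also: percent change of mean interburst interval versus each well's own pre-dose baseline; curves fitted for decrease in interburst interval relative to DMSO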
In short: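 Rat primary cortical neurons on 48-well MEAs at DIV 13 or 15 were exposed acutely to 0.03-40 uM. Spikes detected at 8x rms noise, 37 C. Mean interburst interval from 40 min recordings expressed as percent change from 40 min pre-treatment baseline.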

[8] = CCTE_Shafer_MEA_acute_burst_percentage_mean: CCTE's Neural Acute Assay for Percentage of Spikes in a Burst, Shafer Lab (AID 2284017);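 as to AC50: curve fitted for loss of signal so potency reflects decreased burst percentage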
In short: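 Primary rat cortical neurons on 48-well MEA plates, treated on DIV 13 or 15 at 0.03-40 uM. Spikes detected at 8x rms noise at 37C; percent change from 40-min baseline to 40-min post-dose recording, fitted versus DMSO.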

[9] = CCTE_Shafer_MEA_acute_burst_percentage_std: CCTE's Neural Acute Assay for Standard Deviation of Burst Percentage, Shafer Lab (AID 2284018);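 also: fitted in the negative direction so actives lower burst percentage SD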
In short: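 Primary rat cortical neurons on 16-electrode MEA wells were recorded 40 min at baseline (DIV 13 or 15), then 40 min after compound (0.03-40 uM), at 37 C. Well value is SD across electrodes of spikes-in-bursts/total spikes; endpoint is percent change, DMSO-referenced.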

[10] = CCTE_Shafer_MEA_acute_per_network_burst_spike_number_std: CCTE's Neural Acute Assay for Standard Deviation of Number of Spikes in a Network Burst, Shafer Lab (AID 2284020);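 also: fitted for decrease in spike-number SD versus DMSO so actives lower it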
In short: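 Primary rat cortical neurons on 48-well MEAs (16 electrodes/well) recorded at DIV 13 or 15: 40-min baseline, then 40 min with compound (0.03-40 uM), 37 C. Value is percent change in SD of spikes per network burst, relative to DMSO.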

[11] = CCTE_Shafer_MEA_acute_per_network_burst_electrodes_number_mean: CCTE's Neural Acute Assay for Mean Number of Electrodes in a Network Burst, Shafer Lab (AID 2284021);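 also: curves fitted for decreases only so hits reduce electrodes per burst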
In short: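 Readout: % change in mean electrodes active per network burst, post- vs pre-treatment, each well. Spikes detected at 8x rms noise after 300-5000 Hz band-pass; rat cortical cultures, DIV 13/15, compounds 0.03-40 uM, DMSO baseline.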

[12] = CCTE_Shafer_MEA_acute_network_burst_percentage: CCTE's Neural Acute Assay for Percentage of Network Bursts, Shafer Lab (AID 2284022);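 also: curves fitted for loss so actives lower network burst percentage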
In short: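 Rat cortical cultures, DIV 13/15; 20 min equilibration, 40 min baseline, compound 0.03-40 uM, 40 min recording, 37 C. Spikes: 300-5000 Hz band-pass, threshold 8x rms noise. Readout: % change in network-burst spike fraction; loss direction vs DMSO.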

[13] = CCTE_Shafer_MEA_acute_cross_correlation_area: CCTE's Neural Acute Assay for Area of Cross Correlation, Shafer Lab (AID 2284024);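 also: area under pooled inter-electrode spike cross-correlation near zero lag as percent change from own baseline; curves fitted for loss of cross-correlation area so actives lower synchrony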
In short: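 Rat cortical cultures, DIV 13/15, MEA; spikes detected at 8x rms noise (300-5000 Hz band-pass). Compound 0.03-40 uM, ≥3 wells each. Readout: % change in pooled inter-electrode cross-correlation area vs own baseline; DMSO negative control.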

[14] = CCTE_Shafer_MEA_acute_cross_correlation_HWHM: CCTE's Neural Acute Assay for Cross Correlation at Half Width at Half Maximum, Shafer Lab (AID 2284026);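 also: percent change per well from pre-dose baseline in spike cross-correlogram half width; hits are a decrease in cross-correlogram half width relative to DMSO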
In short: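 Read-out: half width at half maximum of action-potential cross-correlogram, percent change versus pre-treatment baseline, fitted in loss direction against DMSO. Rat cortical cultures, DIV 13 or 15, dosed 0.03-40 uM, 40-min recordings at 37 C.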

[15] = CCTE_Shafer_MEA_acute_synchrony_index: CCTE's Neural Acute Assay for Synchrony, Shafer Lab (AID 2284027);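 also: fitted for loss of signal so actives lower synchrony relative to DMSO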
In short: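 Readout is percent change in the unitless network synchrony index (0 low, 1 high) between a 40-min baseline and a 40-min recording in compound. Cultures were primary rat cortical neurons on MEAs, treated at 0.03-40 uM on DIV 13 or 15.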

[16] = CCTE_Shafer_MEA_dev_firing_rate_mean: CCTE's Neural Network Formation Assay for Mean Firing Rate, Shafer Lab (AID 2284031);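 also: AUC of well mean spike rate recorded on DIV 5 7 9 and 12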;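 as to AC50: curve fitted for loss of firing so AC50 reflects decreased mean firing rate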
In short: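 Rat primary cortical neurons were seeded on multielectrode arrays and treated from plating through day 12, with redosing at each feed. Spontaneous spiking was recorded four times; mean firing rate AUC was fitted downward against DMSO.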

[17] = CCTE_Shafer_MEA_dev_per_burst_spike_percent: CCTE's Neural Network Formation Assay for Percent of Spikes in a Burst, Shafer Lab (AID 2284032);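 as to AC50: fitted as a decrease in burst spike percentage below DMSO baseline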
In short: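 Rat primary cortical neurons on 16-electrode MEA wells, dosed from plating day 0 for 12 days with renewal on DIV 5 and 9; spikes-in-bursts percentage averaged over bursting electrodes, collapsed as AUC across days 5, 7, 9, 12; loss direction versus DMSO.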

[18] = CCTE_Deisenroth_AIME_384WELL_CTox_Inactive: Cytotoxicity Assessment (CTOX) in CCTE's 384-well Estrogen Receptor Transactivation Assay without AIME metabolic competence (metabolism negative), Deisenroth Lab (AID 2284039; active = hit-call score of the fitted dose curve at least 0.9, where 1 is the maximum;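 also: cell viability via live-cell protease substrate cleaved to fluorescent probe; cells exposed 24 h to medium preincubated 2 h with alginate-water beads without S9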)
In short: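 VM7Luc4E2 cells, metabolism-negative arm: test chemicals (0.002–200 uM, 10 points) pre-incubated 2 h with alginate-water microspheres, then medium transferred to cells for 24 h. Viability read as protease-substrate cleavage to fluorescent probe; loss-of-signal, bidirectional fitting.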

[19] = molecular target: Estrogen receptor (Homo sapiens) (UniProt P03372); assay: CCTE_Deisenroth_AIME_384WELL_LUC_Inactive: CCTE's 384-well Estrogen Receptor Transactivation Assay without AIME metabolic competence (ERTA luciferase; metabolism negative), Deisenroth Lab (AID 2284038; active = hit-call score of the fitted dose curve at least 0.9, where 1 is the maximum;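 also: hits raise estrogen receptor luciferase signal so potencies reflect agonists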)
Estrogen receptor (Homo sapiens), sequence (P03372 whole entry, looked up): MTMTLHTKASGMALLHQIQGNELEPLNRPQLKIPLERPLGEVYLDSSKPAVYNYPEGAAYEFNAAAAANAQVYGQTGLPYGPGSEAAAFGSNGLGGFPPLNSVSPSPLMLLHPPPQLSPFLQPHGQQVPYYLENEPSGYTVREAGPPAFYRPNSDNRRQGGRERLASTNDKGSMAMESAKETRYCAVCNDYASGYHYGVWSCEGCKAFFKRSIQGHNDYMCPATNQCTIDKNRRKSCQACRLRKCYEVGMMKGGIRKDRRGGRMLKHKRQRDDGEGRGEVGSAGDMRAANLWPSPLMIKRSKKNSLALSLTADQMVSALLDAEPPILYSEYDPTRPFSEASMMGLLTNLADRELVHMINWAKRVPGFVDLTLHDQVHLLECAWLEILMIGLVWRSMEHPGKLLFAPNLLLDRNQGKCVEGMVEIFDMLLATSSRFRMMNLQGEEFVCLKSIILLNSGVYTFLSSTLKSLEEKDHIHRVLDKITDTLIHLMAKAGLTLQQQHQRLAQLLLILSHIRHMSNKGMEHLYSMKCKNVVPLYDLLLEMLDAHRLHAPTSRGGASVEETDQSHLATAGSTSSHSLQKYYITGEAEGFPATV
In short: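 Metabolism-negative mode: chemicals (10-point, 0.002–200 uM) held 2 h with alginate-water microspheres, then conditioned medium applied to VM7Luc4E2 cells for 24 h. Luciferase induction referenced to 17beta-estradiol.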

Measured: AC50

CCCCCCCCCCCCCN1CC(C)OC(C)C1 (stereo not drawn)
inactive: [1] | [2]

CC(C)N(Cc1ccccc1)C(=O)C(C)(C)C
inactive: [1]

Nc1ccc(Oc2ccc(N)cc2)cc1
inactive: [1] | [2] | [3]

c1ccc2c(c1)-c1cccc3cccc-2c13
inactive: [1]

COC(=O)c1ccccc1N
inactive: [2]

O=C(O)C1C2CCC(O2)C1C(=O)O (stereo not drawn)
inactive: [1] | [2]

CN(C)c1ccccc1
inactive: [1] | [2]

ClC1=C(Cl)C2(Cl)C3C(Cl)C=CC3C1(Cl)C2(Cl)Cl (stereo not drawn)
active: [4] 20 µM | [6] 4.15 µM | [8] 0.72 µM | [9] 20 µM | [11] 4.31 µM | [13] 4.37 µM | [16] 4.54 µM | [17] 4.18 µM
inactive: [1] | [2] | [5] | [7] | [10] | [12] | [14] | [15]

Nc1cc(Cl)cc(C(=O)O)c1Cl
inactive: [1] | [2] | [16] | [17]

ClCCOCCCl
not listed: [2] | [16] | [17] | [19]
inactive: all other assays above

N#CC(Br)(Br)C(N)=O
inactive: [1] | [2]

C1=Cc2cccc3cccc1c23
inactive: [1] | [2] | [16] | [17]

Cn1cc(-c2ccccc2)c(=O)c(-c2cccc(C(F)(F)F)c2)c1
inactive: [1]

CCNS(=O)(=O)C(F)(F)C(F)(F)C(F)(F)C(F)(F)C(F)(F)C(F)(F)C(F)(F)C(F)(F)F
inactive: [1] | [16] | [3]
active: [17] 15 µM and 3.54 µM

CCCCCCCCn1sccc1=O
inactive: [4] | [6] | [7] | [9] | [13]
active: [1] 45.9 µM | [2] 50 µM | [5] 6.78 µM | [8] 8.26 µM | [10] 7.57 µM | [11] 6.8 µM | [12] 8.61 µM | [14] 11.5 µM | [15] 6.04 µM | [3] 196 µM | [18] 93.9 µM

CN(C)C(=O)Nc1ccc(Cl)cc1
inactive: [1] | [2] | [3] | [18]

Clc1ccccc1Cl
inactive: [1]

CO[C@@H]1[C@H](OC(=O)NC(=O)CCl)CC[C@]2(CO2)[C@H]1[C@@]1(C)O[C@@H]1CC=C(C)C
inactive: [1]

Nc1ccc(Cc2ccc(N)cc2)cc1
inactive: [1]

Clc1ccc(Cl)c(Cl)c1
inactive: [1]

Clc1ccc(C(c2ccc(Cl)cc2)C(Cl)Cl)cc1
active: [4] 2.56 µM | [8] 5.41 µM | [10] 6.77 µM | [11] 2.69 µM | [12] 7.42 µM | [14] 11.4 µM | [15] 4.76 µM | [16] 8.59 µM | [17] 4.86 µM
inactive: [2] | [5] | [6] | [7] | [9] | [13]

Oc1ccc2ccc3cccc4ccc1c2c34
inactive: [18]
active: [3] 88.4 µM

C[N+](C)(C)CC1CO1 (stereo not drawn)
not listed: [1] | [2] | [16] | [17]
inactive: all other assays above

OCCOCCO
inactive: [2] | [16] | [17] | [3] | [19] | [18]

CC(C)(C)C(O)(CCc1ccc(Cl)cc1)Cn1cncn1 (stereo not drawn)
active: [4] 3.5 µM | [7] 5.9 µM | [14] 20 µM | [17] 15 µM
not listed: [1] | [3] | [18] | [19]
inactive: all other assays above

Cc1ccc([N+](=O)[O-])cc1
inactive: [3] | [19] | [18]
